# Bioassay records: PubChem, National Center for Advancing Translational Sciences (NCATS)
# Shown are actives, neighbours in structure and some others; about 9.2% of the full set was active somewhere.
# FLuc modulator: inhibits or activates purified firefly luciferase, miR-21 counter-screen; P08659; AID 588342; Potency, µM (doses to about 57.5 µM), inactives show top-dose activity change, negative = inhibition, most hits filed as inhibitors; hit rate 6.9% among 360,000; purified FLuc, Km substrates, luminescence inhibition;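 also: plate controls were vehicle for no effect and reference inhibitor for full effect; nearly all actives have a fitted effect of over 55% in size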
# Target sequence (P08659 whole entry, looked up): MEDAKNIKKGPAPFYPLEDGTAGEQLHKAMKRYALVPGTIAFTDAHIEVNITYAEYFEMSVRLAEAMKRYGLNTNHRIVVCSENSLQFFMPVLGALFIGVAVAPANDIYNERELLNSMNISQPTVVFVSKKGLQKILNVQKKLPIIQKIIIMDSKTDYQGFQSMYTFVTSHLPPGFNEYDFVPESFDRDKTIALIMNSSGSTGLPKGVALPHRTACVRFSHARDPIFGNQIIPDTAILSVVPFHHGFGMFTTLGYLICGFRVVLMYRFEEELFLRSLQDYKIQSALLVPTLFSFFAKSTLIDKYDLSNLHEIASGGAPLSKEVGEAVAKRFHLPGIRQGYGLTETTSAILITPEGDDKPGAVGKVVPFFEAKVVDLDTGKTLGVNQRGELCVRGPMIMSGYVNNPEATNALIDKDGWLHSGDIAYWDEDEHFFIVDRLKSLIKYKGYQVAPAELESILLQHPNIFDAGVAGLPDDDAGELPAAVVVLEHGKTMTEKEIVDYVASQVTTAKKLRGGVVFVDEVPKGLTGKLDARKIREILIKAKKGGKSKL
#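 Purified P. pyralis luciferase, 10 nM final, with Km-level 10 uM D-luciferin and 10 uM ATP in 50 mM Tris acetate pH 7.5, 10 mM Mg acetate, 0.01% Tween-20, 0.05% BSA; 6-point qHTS titration about 60 µM downward; luminescence read.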
# Rab9 prom act: activators of Rab9 promoter; Huh7 Rab9 promoter-luciferase reporter, luminescence, 24 h; Potency, µM (series often up to 9.22 µM), for the others: at the highest dose activation, negative = inhibition, hits mostly activators; hit rate 2.8% among 320,000; AID 485297; also: % of control where 0% means no effect; nearly all actives have a fitted effect of over 60% in size
#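 Luminescence read-out: Huh7 cells stably expressing Rab9-luciferase, treated 24 h with compound at 37 °C, then lysed with luciferase reagent for 10 min at ambient before reading.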
# SMN2 splice enh: increases expression of the SMN2 splice variant; AID 1458; hit rate 2.8% among 210,000; HEK293 SMN2-luciferase splicing reporter, luminescence, 30-36 h; Potency, µM (top dose mostly 46.1 µM), for inactives: at the top dose activity change, positive = activation, usual class: activators; also: % of control where 0% means no effect; nearly all actives have a fitted effect of over 55% in size
#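 HEK293 cells carry an SMN2 minigene-luciferase reporter in which exon 7 inclusion puts luciferase in frame. Cells were seeded at 2000 cells/well, attached for 10-12 hours, then exposed to compounds for 30-36 hours at 37C before ONE-Glo luminescence.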
# NPC1 promoter act: NPC1 promoter activation. Huh7 NPC1 promoter luciferase reporter, 24 h. Potency, µM (series often up to 9.22 µM), inactives show at the top dose activation, actives largely listed as activators. hit rate 2.4% among 320,000. AID 485313; also: % of control where 0% means no effect; nearly all actives have a fitted effect of over 60% in size
#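 Cells: Huh7 expressing luciferase under the NPC1 promoter, 1500/well. Seeded 2 h, compound added, incubated 24 h at 37 °C. Luciferase reagent, 10 min ambient, then luminescence.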
# ELG1 genotoxic: inducers of genotoxicity in HEK293T ELG1-luciferase cells; HEK293T ELG1-luciferase reporter, luminescence, 16 h; Potency, µM (top dose mostly 46 µM), for the others: at the highest dose activity change, positive = activation, actives largely listed as activators; hit rate 1.3% among 330,000; AID 504466; also: % of control where 0% means no effect; nearly all actives have a fitted effect of over 60% in size
#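 HEK293T cells expressing luciferase-tagged ELG1 were treated with compound or DMSO for 16 hr at 37°C. Luciferase activity was then read after 30 min with ONE-Glo at room temperature; rising signal flags genetic stress.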
# ELG1 DNA repair: inhibitors of ELG1-dependent DNA repair in HEK293T cells; AID 504467; hit rate 2.3% among 330,000; HEK293T ELG1-luciferase reporter, luminescence, 16 h; DNA damage induced by 5-fluorouridine; Potency, µM (doses to about 46.1 µM), without a hit: at the highest dose activity change, negative = inhibition, most hits filed as inhibitors; also: % is scaled to controls: 0 for no effect and ±100 for the full control effect; nearly all actives have a fitted effect of over 55% in size
#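 Step one: seed 2,000 cells per well. Step two: pin-transfer compound or DMSO alongside 5-fluorouridine. Step three: incubate 16 hr, 37 °C, 5% CO2. Step four: add ONE-Glo, wait 30 min, read luminescence.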
# Starred values were filed as active, the others as inactive; ? = inconclusive; nt = not tested or not shown; [ ] = another dose, or the depositor's remark. Calls follow the shape of the dose curve; as a rule, active = well fitted curve in the direction sought with a large enough effect; inconclusive = small, poorly fitted or top-dose-only effect, or another doubt; inactive = no such curve, though single readings can be large; an effect the other way counts as inactive or inconclusive. Potency is read from the fitted curve at half-maximal effect.
SMILES,FLuc modulator,Rab9 prom act,SMN2 splice enh,NPC1 promoter act,ELG1 genotoxic,ELG1 DNA repair
CCOC(=O)CCc1c(C)c2ccc(OCc3ccc([N+](=O)[O-])cc3)cc2oc1=O,4.4%,1.1%,-4.8%,3.1%,5.7%,1.1%
Cc1ccc(-c2cc(C(=O)NCCc3ccc(S(N)(=O)=O)cc3)c3ccccc3n2)cc1,6.01µM*,14.5%,-2.3%,4.0%,-8.9%,?
COc1ccccc1OCCSc1nc2ccccc2n1CC(N)=O,15.1µM*,4.6%,nt,-2.6%,3.2%,?
O=C(COC(=O)c1ccc(O)cc1O)c1ccc2c(c1)OCO2,8.49µM*,5.5%,nt,?,6.9%,2.1%
Nc1ccc(Cc2nc3cc4ccccc4cc3[nH]2)cc1,19µM*,?,12.6µM*,?,14.0%,?
C#CCOCCOCCOCCNc1nc(N2CCN(C(=O)C([C@@H](C)CC)n3cc(C(N)Cc4ccc(O)cc4)nn3)CC2)nc(N2CCN(C(=O)[C@H](CCC(=O)O)n3cc(C(N)Cc4ccc(O)cc4)nn3)CC2)n1 (stereo not given in full),-0.8%,-1.0%,nt,3.7%,5.8%,-5.9%
CCc1ccc(OCC(=O)Nc2ncn[nH]2)c(Br)c1,1.07µM*,nt,?,nt,nt,nt
C=CCn1c(SCC(N)=O)nc2sc3c(c2c1=O)CCC3,1.1%,-2.4%,nt,-2.1%,3.3%,-14.2%
Cc1c(C(=O)Nc2ccc(C(=O)O)cc2)nnn1-c1ccccc1,0.269µM*,nt,nt,nt,nt,nt
C=CCn1cnc2c(c1=O)c1nc3ccccc3nc1n2/N=C/c1cccc(OC)c1OC,-4.8%,-3.4%,0.5%,1.5%,-15.6%,3.26µM*
O=C(/C=C/c1ccccc1)/C=C/c1ccccc1,3.38µM*,10.5%,-89.7%,1.3%,-16.2%,?
CN(C)c1cc(N/N=C/c2ccccc2C(F)(F)F)nc(N(C)C)n1,-5.0%,12.5%,nt,-1.4%,0.6%,16.4µM*
COCCNC(=O)C(c1ccc(C)o1)N(Cc1ccco1)C(=O)c1snc(C(N)=O)c1N (stereo not given),-0.1%,-0.8%,-1.5%,-3.4%,-2.0%,-28.0%
Cc1cc(N/N=C/c2ccc(O)cc2O)nc(-c2ccccc2O)n1,2.69µM*,0.4%,-26.0%,5.4%,-5.2%,10.3µM*
Cc1cc(-c2nc(C)c(C(=O)NN)s2)no1,-10.8%,9.7%,nt,1.4%,-0.5%,?
CCOC(=O)Cc1csc(NC(=O)Nc2cccc(Cl)c2)n1,5.36µM*,-3.1%,-40.1%,0.0%,0.0%,-18.8%
Nc1c(S(=O)(=O)O)cc(S(=O)(=O)O)c2ccc(N=Nc3ccccc3)c(O)c12,nt,nt,-8.7%[9.22 µM],nt,nt,nt
Cc1ccc2nc(NC(=O)c3ccc(NS(=O)(=O)c4cccs4)cc3)sc2c1,12µM*,15.9%,-7.7%,15.4%,9.2%,-1.7%
Cc1ccc2oc(C(=O)Nc3c(C(=O)Nc4cccc(Cl)c4)oc4ccccc34)cc(=O)c2c1,0.2%,nt,-3.1%,nt,nt,nt
O=C(CSc1nnnn1-c1ccc2c(c1)OCCO2)N1CCN(C(=O)c2ccco2)CC1,2.8%,-0.8%,nt,-1.3%,-1.7%,-4.8%
COc1cccc2c(=O)c(C(=O)NCc3cccs3)c[nH]c12,9.53µM*,3.55µM*,?,?,?,?
CSCCC(NS(=O)(=O)c1ccccc1F)C(=O)N1CCCCCCC1 (stereo not given),3.5%,-3.6%,nt,1.6%,2.3%,-11.3%
CC1(C)Oc2ccc3ccc(=O)oc3c2[C@@H](O)[C@H]1O,2.9%,0.8%,nt,-1.8%,4.5%,26.2%
O=C(COC(=O)Cn1cnc2ccccc21)Nc1ccc2c(c1)C(=O)c1ccccc1C2=O,?,?,-12.4%,?,11.6µM*,?
COc1ccccc1CNC(=O)c1ccc2c(c1)N(Cc1cccc(C)c1)C(=O)c1ccccc1S2(=O)=O,-1.4%,nt,11.4%,nt,nt,nt
